Compound activity: PubChem, SRMLSC
Spn MK inh: S. pneumoniae MK inhibitors, primary screen, biochemical, PK/LDH-coupled NADH absorbance | mevalonate kinase [Streptococcus pneumoniae D39] | purified MK, PK/LDH-coupled NADH absorbance 340 nm | inhibition, % at 10 µM | actives 0.48% (n = 65,000);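 active means ranked among the strongest by inhibition in the single 10 µM screen, a fixed top-ranked set picked for dose follow-up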
NADH coupling: inhibitors of PK/LDH coupling enzymes, profiling panel, artefact control, biochemical, MLSMR library; coupled PK/LDH NADH assays, four targets; IC50, µM (series often up to 10 µM); actives 0.02% (n = 65,000); AID 774, 2007;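 active means single-dose screening hits from any of four coupled enzyme assays that gave an IC50 when retested across doses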;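 further: the DPM-DC format reads NADH fluorescence rather than 340 nm absorbance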
Spn DPM-DC inh: S. pneumoniae DPM-DC inhibitors, primary screen, biochemical, PK/LDH-coupled NADH fluorescence; actives 0.49% (n = 65,000); AID 556, 2006; diphosphomevalonate decarboxylase (Streptococcus pneumoniae D39); purified DPM-DC; calls only at 10 µM;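 active means the 320 compounds with the highest percent inhibition in the single-dose primary screen, excluding strongly autofluorescent ones, cut at about 32% in these data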;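 further: kinetic rate of NADH fluorescence loss reporting ADP formed by the decarboxylase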
A340 absorber: compound light absorbance at 340 nm, profiling panel, artefact control, biochemical, MLSMR library, data from PS, PMK, MK assays | AID 708, 2007 | 65,000 tested, under 10 active | fold change at 10 µM | compound absorbance at 340 nm, fold over control;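 active means at 10 µM dose, initial 340 nm absorbance at least 2 fold that of control wells; inactive means change under 2 fold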;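 further: initial absorbance extrapolated from kinetic A340 decline of NADH oxidation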
PMK inhibit: S. pneumoniae PMK inhibitors, primary screen, biochemical, mevalonate pathway, pilot trial included. actives 0.49% (n = 65,000). purified PMK, PK/LDH-coupled NADH absorbance 340 nm. AID 539, 2006. inhibition, % at 10 µM;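 active means top-ranked compounds by inhibition in the single 10 µM screen, taking a fixed number of the strongest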
Fluor 339 460: intrinsic fluorescence of library compounds, ex339/em460 – biochemical, MLSMR library, data from DPM-DC assay, artefact control, profiling panel. actives 5.5% (n = 65,000). compound autofluorescence, ex339/em460 nm, NADH buffer; active compounds read high; 1 = no-compound wells, NADH background. fluorescence fold increase at 10 µM;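 active means at 10 µM, mean starting fluorescence two-fold or more over control wells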;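 further: signal is the first read of a kinetic run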
A number is an active result; - = inactive; . = no result shown; + = active, no number. An excerpt weighted towards active compounds, which were near 6.5% of everything screened.

SMILES	Spn MK inh	NADH coupling	Spn DPM-DC inh	A340 absorber	PMK inhibit	Fluor 339 460
Cc1ccnc(SCCn2c(N3CC(C)CC(C)C3)nc3c2c(=O)n(C)c(=O)n3C)n1 (stereo not given)	-	-	-	-	-	-
COc1cccc(N2CCN(C3CC(=O)N(c4ccc(C)c(Cl)c4)C3=O)CC2)c1 (stereo not given)	40	-	-	-	-	-
CCCn1c(CCC(=O)O)ccc1-c1ccc(OC)cc1	-	-	.	-	-	3.5
Cc1cc(NC(=O)CN2CCN(Cc3ccccc3)CC2)nc2c1c(=O)oc1ccccc12	-	-	-	-	-	-
CCC1(C)Cc2ccccc2-c2nc(NCCO)n(-c3ccccc3)c(=O)c21 (stereo not given)	-	-	.	-	-	2.34
Cc1c(C)c2cc(Cl)c(OCc3nn[nH]n3)cc2oc1=O	-	-	.	-	-	3.8
CC(C)(C)c1ccc(-c2conc2N)cc1	-	-	-	-	-	-
O=C(CN1C(=O)c2cccc3cccc1c23)N1CCN(Cc2ccc3c(c2)OCO3)CC1	-	-	-	-	-	2
CC(C)C1Oc2ccccc2N(CC(=O)NCCCN2C(C)CCCC2C)C1=O (stereo not given)	47.0	-	-	-	-	-
Cc1cc2c(c(=O)o1)C(C13C=CC(CC1)C3)C(C#N)=C(N)O2 (stereo not given)	-	-	-	-	-	-
N#Cc1nc(-c2ccccc2Cl)oc1N1CCCCC1	-	-	-	-	-	-
COC(=O)Nc1nnc(-c2ccccc2Cl)s1	-	-	-	-	-	2.9
CCn1cc(C2Nc3ccccc3C(=O)N2O)c(C)n1 (stereo not given)	-	-	-	-	-	-
CC1(C)Cc2c(c(-c3ccccc3)nc3[nH][nH]c(=O)c23)CO1	-	-	-	-	-	-
Cc1ccc(-c2cc(-c3nnc(SCC(=O)N(C)CCC#N)n3N)c3ccccc3n2)cc1	-	-	.	-	-	4.2
CC(=O)Nc1cccc(-c2nnc(SCc3ccccc3C#N)n2C)c1	-	-	-	-	-	-
COc1ccccc1-n1cc(C(=O)NCC(=O)N2CCN(c3ccccn3)CC2)c2ccccc2c1=O	-	-	-	-	-	-
CCOc1ccc(Nc2cc(C)nc(N3CCOCC3)n2)cc1	-	-	-	-	-	-
CCCCCCn1c(CN2CCCCC2CC)nc2c1c(=O)n(C)c(=O)n2C (stereo not given)	-	-	-	-	-	-
CC1(C)Cc2c(C#N)c(N3CCOCC3)nc(-c3ccccc3)c2CO1	-	-	.	-	-	2.2
O=C(CSc1ccc2nnc(-c3ccccc3)n2n1)N1CCCCC1	-	-	-	-	-	2.2
O=C(CSc1n[nH]c(-c2ccc(S(=O)(=O)NC3CCCCC3)cc2)n1)N1CCCC1	-	-	-	-	-	3
C=CCn1c(SCc2c(F)cccc2Cl)nnc1-c1ccco1	-	-	-	-	-	-
CC1CN(C2CCN(C(=O)c3ccccc3Cl)CC2)CC(C)O1 (stereo not given)	41	-	-	-	-	-
CC1CCN(c2nc(-c3ccco3)c3c(c2C#N)CC(C)(C)OC3)CC1	-	-	.	-	-	2.1
SMILES	Spn MK inh	NADH coupling	Spn DPM-DC inh	A340 absorber	PMK inhibit	Fluor 339 460
COc1ccc(OC)c(-c2cc(C(=O)Nc3c(C)nn(Cc4ccccc4)c3C)no2)c1	-	-	-	-	-	-
O=C(NCc1ccco1)C1CCN(c2ccc(N3CCOCC3)nn2)CC1	-	-	.	-	-	2.5
CN1C(=O)c2ccccc2C(C(=O)O)C1c1cccc(F)c1 (stereo not given)	-	-	-	-	-	-
CCN(CC)S(=O)(=O)c1cc(C(=O)n2cccn2)c(Cl)cc1Cl	-	-	-	-	-	-
O=C(NCCCN1CCCC1=O)c1cc(=O)c2ccccc2o1	-	-	-	-	-	-
CC1(C)Cc2c(C#N)c(N3CCCC3)nc(-c3ccco3)c2CO1	-	-	.	-	-	2.2
CN(C)/C=C1/Sc2ccccc2C1=O	-	-	-	-	-	-
Cc1nnc(SCCn2c(N(C)Cc3ccccc3)nc3c2c(=O)[nH]c(=O)n3C)s1	-	-	-	-	-	-
CC1=CC(C)(C)Nc2ccc(C)cc21	-	-	-	-	-	2.6
COc1ccc(C2CC(c3cccc(OC)c3OC)n3nnnc3N2)cc1 (stereo not given)	-	-	-	-	-	-
